In the supplement of paper PMC11732987, “Enantioselective OTUD7B fragment discovery through chemoproteomics screening and high-throughput optimisation” (Communications Chemistry, 2025):

Tests used:
Experiment in all cases: log2 ratio of Biotin-Ahx-Ub-VS probe labelling (fragment/DMSO); higher = less target engagement (more negative = stronger competition), active = hit call of the paper (q ≤ 0.05, log2 ratio ≤ -1)
Conditions in all cases: compound concentration: 200 uM; treatment time: 3 h
USP42 = molecular target: T1, USP42 (UniProt Q9H9J4)
T1 sequence (whole entry): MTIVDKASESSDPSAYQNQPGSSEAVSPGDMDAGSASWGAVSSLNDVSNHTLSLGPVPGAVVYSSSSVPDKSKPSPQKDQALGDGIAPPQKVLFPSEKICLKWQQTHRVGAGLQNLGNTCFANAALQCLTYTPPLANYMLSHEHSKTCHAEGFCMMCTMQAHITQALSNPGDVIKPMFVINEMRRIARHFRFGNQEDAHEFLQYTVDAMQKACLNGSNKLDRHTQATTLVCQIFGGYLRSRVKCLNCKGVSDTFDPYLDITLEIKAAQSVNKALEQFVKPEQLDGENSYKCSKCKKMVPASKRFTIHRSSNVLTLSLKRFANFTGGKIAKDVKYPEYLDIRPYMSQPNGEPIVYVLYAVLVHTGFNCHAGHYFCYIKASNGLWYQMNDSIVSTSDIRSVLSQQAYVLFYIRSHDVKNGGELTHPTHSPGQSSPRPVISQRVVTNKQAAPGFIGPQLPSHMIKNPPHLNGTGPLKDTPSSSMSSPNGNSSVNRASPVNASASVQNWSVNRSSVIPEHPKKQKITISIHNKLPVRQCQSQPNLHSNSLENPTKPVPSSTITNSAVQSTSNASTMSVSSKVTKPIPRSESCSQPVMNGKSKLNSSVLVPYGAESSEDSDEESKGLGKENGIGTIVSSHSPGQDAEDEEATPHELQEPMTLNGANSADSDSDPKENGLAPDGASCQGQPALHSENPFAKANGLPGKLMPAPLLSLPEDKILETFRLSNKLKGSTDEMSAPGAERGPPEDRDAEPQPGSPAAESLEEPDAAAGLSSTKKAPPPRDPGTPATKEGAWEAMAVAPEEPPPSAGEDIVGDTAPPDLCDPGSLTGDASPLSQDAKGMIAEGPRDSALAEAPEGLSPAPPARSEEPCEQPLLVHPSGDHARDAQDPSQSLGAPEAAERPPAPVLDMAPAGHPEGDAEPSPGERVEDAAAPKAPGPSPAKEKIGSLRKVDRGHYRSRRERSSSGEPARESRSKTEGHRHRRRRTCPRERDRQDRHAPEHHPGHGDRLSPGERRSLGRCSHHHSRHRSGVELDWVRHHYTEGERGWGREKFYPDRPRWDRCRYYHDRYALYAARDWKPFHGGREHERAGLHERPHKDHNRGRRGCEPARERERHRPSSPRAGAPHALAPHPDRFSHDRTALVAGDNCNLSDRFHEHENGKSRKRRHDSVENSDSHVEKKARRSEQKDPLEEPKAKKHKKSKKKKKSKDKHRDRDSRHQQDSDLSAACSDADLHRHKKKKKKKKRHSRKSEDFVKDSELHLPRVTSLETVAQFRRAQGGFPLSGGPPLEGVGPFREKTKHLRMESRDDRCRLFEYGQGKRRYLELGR
Procedure, shortened: (§1)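 Labelled DUBs from HEK293T lysate were NeutrAvidin-enriched, digested with LysC and trypsin, and run by diaPASEF LC-MS/MS. Before that, each 495 µg sample in Tris/CHAPS/IGEPAL buffer with protease inhibitors was treated in triplicate with fragment at 200 µM or vehicle for 3 h, then with Biotin-Ahx-Ub-VS at 0.5 µM final for 1 h. Values are average log2 ratios of fragment over vehicle by unpaired t-test, based on global-median-normalised Spectronaut label-free quantities from proteins with ≥2 unique peptides.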

USP46 = USP46 (UniProt P62068)
Chain of USP46 (P62068 whole entry): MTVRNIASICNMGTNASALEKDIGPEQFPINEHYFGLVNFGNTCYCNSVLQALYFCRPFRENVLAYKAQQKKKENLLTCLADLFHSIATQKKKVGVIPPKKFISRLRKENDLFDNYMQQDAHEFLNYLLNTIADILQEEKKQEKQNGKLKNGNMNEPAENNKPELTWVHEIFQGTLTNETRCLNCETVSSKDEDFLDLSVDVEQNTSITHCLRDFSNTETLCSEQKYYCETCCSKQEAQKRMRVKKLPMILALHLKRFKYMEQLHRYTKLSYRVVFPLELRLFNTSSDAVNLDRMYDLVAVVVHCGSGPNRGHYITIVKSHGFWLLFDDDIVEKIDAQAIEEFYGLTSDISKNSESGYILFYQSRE
Procedure, shortened: as §1

USP47 = molecular target: T2, USP47 (UniProt Q96K76)
T2 sequence (whole entry): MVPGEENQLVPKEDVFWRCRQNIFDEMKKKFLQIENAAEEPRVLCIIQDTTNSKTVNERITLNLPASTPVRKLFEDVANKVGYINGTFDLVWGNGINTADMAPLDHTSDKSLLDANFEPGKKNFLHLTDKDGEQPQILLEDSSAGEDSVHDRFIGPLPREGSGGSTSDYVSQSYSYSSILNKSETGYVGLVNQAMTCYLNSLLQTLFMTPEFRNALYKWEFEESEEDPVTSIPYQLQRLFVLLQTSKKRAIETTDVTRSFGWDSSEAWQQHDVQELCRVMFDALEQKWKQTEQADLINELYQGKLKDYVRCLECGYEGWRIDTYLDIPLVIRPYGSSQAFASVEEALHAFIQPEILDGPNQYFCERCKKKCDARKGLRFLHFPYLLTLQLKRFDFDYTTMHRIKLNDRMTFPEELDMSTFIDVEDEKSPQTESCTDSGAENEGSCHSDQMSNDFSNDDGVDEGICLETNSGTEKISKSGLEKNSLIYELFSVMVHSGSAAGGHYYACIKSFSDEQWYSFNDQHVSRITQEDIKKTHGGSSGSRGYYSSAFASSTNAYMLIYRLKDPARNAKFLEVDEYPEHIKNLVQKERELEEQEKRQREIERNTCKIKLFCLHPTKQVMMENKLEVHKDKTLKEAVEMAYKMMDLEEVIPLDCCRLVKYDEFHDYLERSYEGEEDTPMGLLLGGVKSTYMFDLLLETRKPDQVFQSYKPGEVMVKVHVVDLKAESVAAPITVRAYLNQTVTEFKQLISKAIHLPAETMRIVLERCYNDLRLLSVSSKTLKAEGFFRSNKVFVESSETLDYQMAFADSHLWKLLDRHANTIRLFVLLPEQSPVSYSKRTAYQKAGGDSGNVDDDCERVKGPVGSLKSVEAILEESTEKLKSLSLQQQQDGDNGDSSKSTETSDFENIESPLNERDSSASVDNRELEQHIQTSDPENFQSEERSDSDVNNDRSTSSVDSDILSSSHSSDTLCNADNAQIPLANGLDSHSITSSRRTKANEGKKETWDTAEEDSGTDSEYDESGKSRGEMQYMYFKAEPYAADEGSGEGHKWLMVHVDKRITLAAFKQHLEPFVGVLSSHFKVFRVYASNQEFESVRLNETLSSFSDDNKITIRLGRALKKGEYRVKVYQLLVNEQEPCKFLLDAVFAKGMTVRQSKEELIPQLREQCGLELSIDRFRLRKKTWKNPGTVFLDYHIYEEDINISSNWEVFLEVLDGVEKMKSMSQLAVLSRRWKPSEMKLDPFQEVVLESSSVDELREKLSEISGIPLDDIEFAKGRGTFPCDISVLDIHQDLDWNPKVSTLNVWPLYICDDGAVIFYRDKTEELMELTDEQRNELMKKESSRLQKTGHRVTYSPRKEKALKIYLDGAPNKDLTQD
Procedure, shortened: as §1

USP48 = molecular target: T3, USP48 (UniProt Q86UV5)
T3 sequence (whole entry): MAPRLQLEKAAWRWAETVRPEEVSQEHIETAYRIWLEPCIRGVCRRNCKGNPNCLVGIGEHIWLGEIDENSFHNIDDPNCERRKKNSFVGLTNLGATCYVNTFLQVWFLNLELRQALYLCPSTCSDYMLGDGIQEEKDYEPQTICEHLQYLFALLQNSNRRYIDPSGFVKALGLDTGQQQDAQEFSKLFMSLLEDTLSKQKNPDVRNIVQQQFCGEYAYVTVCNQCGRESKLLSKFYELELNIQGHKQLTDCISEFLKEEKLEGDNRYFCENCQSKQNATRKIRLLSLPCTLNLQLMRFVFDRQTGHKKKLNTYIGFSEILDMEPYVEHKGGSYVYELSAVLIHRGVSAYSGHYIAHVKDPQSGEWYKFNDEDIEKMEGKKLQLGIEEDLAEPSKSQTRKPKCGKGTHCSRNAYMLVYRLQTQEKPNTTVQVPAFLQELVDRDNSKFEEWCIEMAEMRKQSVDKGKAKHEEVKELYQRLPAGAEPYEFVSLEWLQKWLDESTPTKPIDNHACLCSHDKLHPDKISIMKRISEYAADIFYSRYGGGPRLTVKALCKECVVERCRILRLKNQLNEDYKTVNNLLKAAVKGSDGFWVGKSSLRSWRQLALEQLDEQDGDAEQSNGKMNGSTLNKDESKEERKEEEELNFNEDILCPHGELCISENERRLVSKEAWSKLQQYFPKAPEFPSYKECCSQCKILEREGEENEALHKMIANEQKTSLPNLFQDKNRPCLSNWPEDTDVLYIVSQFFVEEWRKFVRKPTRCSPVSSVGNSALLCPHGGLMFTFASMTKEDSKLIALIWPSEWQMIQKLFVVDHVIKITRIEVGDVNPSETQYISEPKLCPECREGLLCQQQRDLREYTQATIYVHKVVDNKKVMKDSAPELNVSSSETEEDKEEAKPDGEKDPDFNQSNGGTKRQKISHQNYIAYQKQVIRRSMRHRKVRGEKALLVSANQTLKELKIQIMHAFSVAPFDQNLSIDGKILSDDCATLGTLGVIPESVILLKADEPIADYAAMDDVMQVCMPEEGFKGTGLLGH
Procedure, shortened: as §1

USP5 = molecular target: T4, USP5 (UniProt P45974)
T4 sequence (whole entry): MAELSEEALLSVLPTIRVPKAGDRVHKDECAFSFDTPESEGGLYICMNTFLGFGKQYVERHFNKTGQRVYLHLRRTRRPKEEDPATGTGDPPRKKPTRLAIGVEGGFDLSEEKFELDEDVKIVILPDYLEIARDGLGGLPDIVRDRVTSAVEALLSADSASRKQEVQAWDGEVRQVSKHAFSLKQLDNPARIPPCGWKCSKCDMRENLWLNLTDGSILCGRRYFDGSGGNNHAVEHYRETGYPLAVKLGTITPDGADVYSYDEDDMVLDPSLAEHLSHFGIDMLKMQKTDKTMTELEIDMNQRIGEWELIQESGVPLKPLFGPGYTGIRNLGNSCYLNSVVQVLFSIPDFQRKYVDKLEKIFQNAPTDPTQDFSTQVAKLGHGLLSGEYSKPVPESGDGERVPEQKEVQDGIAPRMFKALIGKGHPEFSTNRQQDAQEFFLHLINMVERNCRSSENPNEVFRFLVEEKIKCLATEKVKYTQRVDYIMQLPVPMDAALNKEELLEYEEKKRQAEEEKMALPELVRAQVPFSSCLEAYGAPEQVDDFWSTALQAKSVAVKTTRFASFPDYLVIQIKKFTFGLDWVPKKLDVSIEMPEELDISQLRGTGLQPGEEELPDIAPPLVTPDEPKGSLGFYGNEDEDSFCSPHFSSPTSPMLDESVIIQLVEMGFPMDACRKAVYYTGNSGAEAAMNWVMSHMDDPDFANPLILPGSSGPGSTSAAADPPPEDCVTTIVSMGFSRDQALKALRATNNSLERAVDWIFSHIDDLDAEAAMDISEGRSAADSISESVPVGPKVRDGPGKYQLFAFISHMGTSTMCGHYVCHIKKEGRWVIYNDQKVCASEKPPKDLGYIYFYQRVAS
Procedure, shortened: as §1

USP54 = USP54 (UniProt Q70EL1)
Chain of USP54 (Q70EL1 whole entry): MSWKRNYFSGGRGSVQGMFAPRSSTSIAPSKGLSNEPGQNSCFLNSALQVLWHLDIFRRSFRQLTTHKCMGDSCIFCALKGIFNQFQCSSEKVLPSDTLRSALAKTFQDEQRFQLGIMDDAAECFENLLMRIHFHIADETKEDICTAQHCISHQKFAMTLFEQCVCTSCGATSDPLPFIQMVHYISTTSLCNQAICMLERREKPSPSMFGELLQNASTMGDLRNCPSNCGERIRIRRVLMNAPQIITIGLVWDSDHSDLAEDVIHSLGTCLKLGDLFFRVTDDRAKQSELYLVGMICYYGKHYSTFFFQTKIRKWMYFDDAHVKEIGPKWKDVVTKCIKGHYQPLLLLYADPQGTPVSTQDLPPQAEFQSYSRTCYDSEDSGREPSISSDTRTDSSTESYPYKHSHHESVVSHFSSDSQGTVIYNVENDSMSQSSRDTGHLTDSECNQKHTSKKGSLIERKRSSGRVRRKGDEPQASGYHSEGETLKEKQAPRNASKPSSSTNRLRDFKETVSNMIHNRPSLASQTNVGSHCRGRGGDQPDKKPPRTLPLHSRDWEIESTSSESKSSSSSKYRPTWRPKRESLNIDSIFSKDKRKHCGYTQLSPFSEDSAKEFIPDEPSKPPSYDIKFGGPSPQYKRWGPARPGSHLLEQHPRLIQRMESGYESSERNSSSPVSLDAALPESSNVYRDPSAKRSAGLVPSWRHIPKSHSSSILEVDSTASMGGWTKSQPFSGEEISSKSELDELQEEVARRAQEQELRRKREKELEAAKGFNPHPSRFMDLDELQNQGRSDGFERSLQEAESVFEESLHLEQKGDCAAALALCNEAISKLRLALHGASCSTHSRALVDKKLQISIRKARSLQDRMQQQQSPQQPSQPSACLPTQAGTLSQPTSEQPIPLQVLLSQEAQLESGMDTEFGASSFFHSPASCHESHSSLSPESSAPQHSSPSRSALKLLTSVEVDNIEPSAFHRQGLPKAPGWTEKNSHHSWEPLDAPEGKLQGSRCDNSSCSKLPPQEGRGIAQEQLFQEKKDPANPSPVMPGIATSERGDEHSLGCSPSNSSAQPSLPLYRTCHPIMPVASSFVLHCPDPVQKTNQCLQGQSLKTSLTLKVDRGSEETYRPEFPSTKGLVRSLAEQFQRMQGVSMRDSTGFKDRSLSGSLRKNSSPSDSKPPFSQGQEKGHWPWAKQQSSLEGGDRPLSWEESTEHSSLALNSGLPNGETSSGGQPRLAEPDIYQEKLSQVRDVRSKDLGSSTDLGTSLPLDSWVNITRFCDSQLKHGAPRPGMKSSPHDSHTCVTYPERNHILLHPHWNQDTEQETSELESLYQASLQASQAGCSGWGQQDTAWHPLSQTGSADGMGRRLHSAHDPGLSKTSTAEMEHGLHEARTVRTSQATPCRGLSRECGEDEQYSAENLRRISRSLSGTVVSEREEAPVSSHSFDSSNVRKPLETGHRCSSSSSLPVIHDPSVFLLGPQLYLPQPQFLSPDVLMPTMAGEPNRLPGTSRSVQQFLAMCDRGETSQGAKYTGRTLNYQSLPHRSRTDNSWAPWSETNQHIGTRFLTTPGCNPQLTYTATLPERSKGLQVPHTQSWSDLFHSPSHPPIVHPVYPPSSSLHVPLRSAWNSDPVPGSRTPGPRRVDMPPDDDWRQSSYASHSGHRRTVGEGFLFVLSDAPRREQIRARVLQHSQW
Procedure, shortened: as §1

USP7 = USP7 (UniProt Q93009)
Chain of USP7 (Q93009 whole entry, looked up): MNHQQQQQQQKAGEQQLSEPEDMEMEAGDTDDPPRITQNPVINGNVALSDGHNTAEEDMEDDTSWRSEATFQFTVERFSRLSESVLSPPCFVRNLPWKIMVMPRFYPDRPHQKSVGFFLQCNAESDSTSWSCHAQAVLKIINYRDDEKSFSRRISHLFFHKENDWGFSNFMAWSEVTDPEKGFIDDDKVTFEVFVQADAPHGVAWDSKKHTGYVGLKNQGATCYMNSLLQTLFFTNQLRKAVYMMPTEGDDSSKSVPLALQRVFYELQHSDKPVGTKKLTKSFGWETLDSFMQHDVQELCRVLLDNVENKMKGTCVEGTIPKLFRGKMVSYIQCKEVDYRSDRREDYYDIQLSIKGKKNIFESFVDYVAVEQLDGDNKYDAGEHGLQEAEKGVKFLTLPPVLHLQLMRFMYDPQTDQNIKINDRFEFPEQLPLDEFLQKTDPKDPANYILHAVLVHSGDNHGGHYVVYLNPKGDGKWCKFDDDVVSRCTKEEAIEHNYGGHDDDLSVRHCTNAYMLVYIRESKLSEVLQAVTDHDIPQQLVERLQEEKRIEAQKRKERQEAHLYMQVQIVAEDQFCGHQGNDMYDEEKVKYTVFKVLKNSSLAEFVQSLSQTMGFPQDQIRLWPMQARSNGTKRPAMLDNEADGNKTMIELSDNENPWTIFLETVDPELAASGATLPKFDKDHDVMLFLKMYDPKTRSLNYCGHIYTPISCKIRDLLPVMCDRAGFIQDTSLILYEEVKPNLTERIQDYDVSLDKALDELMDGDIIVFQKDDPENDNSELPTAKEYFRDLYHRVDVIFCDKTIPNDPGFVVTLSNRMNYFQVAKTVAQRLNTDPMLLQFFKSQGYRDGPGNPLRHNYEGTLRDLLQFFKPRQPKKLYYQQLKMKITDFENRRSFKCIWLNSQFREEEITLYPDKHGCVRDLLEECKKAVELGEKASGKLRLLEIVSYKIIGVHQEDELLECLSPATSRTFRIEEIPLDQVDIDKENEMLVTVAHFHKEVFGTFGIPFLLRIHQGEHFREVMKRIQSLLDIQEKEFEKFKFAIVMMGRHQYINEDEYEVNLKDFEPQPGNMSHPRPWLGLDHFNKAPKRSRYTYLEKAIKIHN
Procedure, shortened: as §1

USP8 = molecular target: T5, USP8 (UniProt P40818)
T5 sequence (whole entry): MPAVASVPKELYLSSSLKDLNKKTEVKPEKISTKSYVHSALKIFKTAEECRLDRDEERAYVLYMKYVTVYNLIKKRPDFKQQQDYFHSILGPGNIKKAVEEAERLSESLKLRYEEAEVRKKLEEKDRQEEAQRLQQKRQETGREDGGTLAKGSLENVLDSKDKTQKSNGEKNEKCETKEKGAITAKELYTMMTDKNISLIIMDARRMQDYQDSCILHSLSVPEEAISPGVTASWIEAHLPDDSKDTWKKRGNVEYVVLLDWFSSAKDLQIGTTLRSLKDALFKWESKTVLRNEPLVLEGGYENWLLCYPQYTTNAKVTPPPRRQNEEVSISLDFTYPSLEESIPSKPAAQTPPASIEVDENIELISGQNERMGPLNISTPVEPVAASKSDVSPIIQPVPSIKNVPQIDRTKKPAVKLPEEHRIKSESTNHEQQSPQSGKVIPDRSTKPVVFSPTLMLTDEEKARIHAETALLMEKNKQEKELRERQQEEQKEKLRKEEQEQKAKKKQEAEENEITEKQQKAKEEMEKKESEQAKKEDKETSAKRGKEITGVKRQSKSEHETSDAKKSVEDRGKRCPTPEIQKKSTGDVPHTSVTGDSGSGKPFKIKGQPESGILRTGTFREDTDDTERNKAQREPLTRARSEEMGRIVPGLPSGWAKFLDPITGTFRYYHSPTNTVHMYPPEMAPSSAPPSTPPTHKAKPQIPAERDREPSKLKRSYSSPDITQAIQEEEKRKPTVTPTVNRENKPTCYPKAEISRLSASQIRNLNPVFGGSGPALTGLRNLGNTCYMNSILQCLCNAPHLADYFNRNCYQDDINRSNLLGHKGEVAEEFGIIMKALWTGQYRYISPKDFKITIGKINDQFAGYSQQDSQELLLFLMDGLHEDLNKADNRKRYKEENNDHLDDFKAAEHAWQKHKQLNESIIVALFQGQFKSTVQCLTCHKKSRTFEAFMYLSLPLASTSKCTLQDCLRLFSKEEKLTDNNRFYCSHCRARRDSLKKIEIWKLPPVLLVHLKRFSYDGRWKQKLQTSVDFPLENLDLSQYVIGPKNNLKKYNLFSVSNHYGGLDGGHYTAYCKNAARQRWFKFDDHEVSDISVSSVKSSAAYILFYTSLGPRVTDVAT
Procedure, shortened: as §1

USP9X = USP9X (UniProt Q93008)
Procedure, shortened: as §1

UniProt O00487 = molecular target: UniProt O00487
Chain of UniProt O00487 (O00487 whole entry): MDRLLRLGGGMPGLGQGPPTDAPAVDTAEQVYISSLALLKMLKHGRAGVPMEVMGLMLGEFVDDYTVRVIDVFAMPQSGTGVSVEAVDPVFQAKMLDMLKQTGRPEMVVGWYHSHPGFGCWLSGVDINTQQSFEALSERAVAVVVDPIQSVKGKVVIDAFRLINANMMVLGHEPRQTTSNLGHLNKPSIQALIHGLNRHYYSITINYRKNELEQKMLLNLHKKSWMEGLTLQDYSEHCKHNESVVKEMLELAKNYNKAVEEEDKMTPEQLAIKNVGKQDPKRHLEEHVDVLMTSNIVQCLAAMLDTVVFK
Procedure, shortened: as §1

Measured: log2 ratio of Biotin-Ahx-Ub-VS probe labelling

O=C(CCl)N1CCc2ccccc2C(O)C1 (stereo not given)
inactive: USP42 0.325 | USP46 -0.184 | USP47 0.0442 | USP48 -0.682 | USP5 -0.103 | USP54 0.265 | USP7 -0.687 | USP8 -0.372 | USP9X -0.333 | UniProt O00487 -0.0272
